About 200 (4.4%) of roughly 4,500 compounds were called active. The sample holds actives, similar compounds and a random draw of the others, so the mix is not that of the screen. Unmarked numbers belong to inactive results.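 The calls were made as follows: active = cell survival measured by absorbance rises more than 2.5-fold over infected cells without compound; inactive = the rest.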
experiment: survival after telomere uncapping, modulators, primary screen, cell-based (AID 1259312); settings: HCT116 + Ad-hTR-mut, MTT, 5 d; at 10 µM, active compounds read high;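 also: virus expresses mutant telomerase RNA that uncaps telomeres and kills cells; compound added 2 days after infection so exposure lasts 3 days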

Point of comparison: `CS(=O)(=O)NCCNC(=O)c1nonc1N`, fold change -1.3. Against it:
- Cc1ccn(-c2ccc([N+](=O)[O-])cc2)n1 — lower, -1.59
- O=C1NC(=O)/C(=C\c2ccc(-c3cccc(C(F)(F)F)c3)o2)S1 — lower, -1.8
- O=C1NC(=S)S/C1=C/c1ccc(-c2cccc(C(F)(F)F)c2)o1 — higher, 1.1
- O=C1CSc2ccc(NC(=O)C3CCCC3)cc2N1 — higher, 1.29
- O=[N+]([O-])c1ccc(N2CCCCC2)cc1N1CCOCC1 — higher, -1.29
- O=[N+]([O-])c1ccc(N2CCOCC2)cc1 — higher, 1.1
- O=C(O)C(C(=O)O)C1C=CCC1 (configuration not stated) — higher, 1.13
- Nc1cc(Cl)ccc1N1CCOCC1 — higher, 1.23
- Nc1ccc(N2CCOCC2)c(Br)c1 — higher, -1.07
- N#CC1=C(N)n2c(s/c(=C\c3ccc(Br)cc3)c2=O)=C(C#N)C1c1ccc(Br)cc1 (configuration not stated) — higher, -1.13
- Brc1ccc(-c2csc(N3CCOCC3)n2)cc1 — higher, 1.56
- Clc1ccc(-c2nc3sc(-c4ccc(Cl)cc4Cl)nc3s2)c(Cl)c1 — lower, -2.46
- COC(=O)c1nc2ccc(OC)cc2s1 — higher, -1.15
- COc1ccc(C2C(C#N)=C(N)NC(C(C#N)C#N)=C2C#N)cc1OC (configuration not stated) — lower, -1.8
- COC(=O)CNC(=O)c1ccn[nH]1 — higher, -1.28
- c1ccc(CCn2c(-c3ccccc3)csc2=Nc2ccccc2)cc1 — lower, -2.95
- CSc1nc(-c2ccc([N+](=O)[O-])cc2)nn1C — lower, -3.83
- NCCNC(=O)c1nonc1N — higher, 1.63
- O=C(O)c1[nH]c(=O)[nH]c(=O)c1[N+](=O)[O-] — higher, 1.2
- CS(=O)(=O)N1CCc2cc(S(=O)(=O)N3CCC(c4ccccc4)CC3)ccc21 — higher, 1.49
- CS(=O)(=O)Nc1cccc(Cl)c1Cl — lower, -1.31
- COc1ccc(CC2=CN(C)CC3=C2OC(N)=C(C#N)C3c2ccc(OC)c(OC)c2)cc1OC (configuration not stated) — higher, -1.28
- O=C(Nc1ccc(Cl)cc1)Nc1ccc(Cl)cc1Cl — lower, -2.79
- CCc1nnc(NC(=O)CN(C)CCC#N)s1 — lower, -1.46
- O=c1n(Cc2ccon2)c2ccccc2n1Cc1ccon1 — lower, -2.68
- COC(=O)Cn1c(=O)c2ccccc2n(CC(=O)OC)c1=O — lower, -1.31
- CCN(C(=O)Cc1cccs1)C1CCCCC1 — higher, -1.09
- Cn1c(=O)oc2ccc(S(=O)(=O)Nc3ccc4c(c3)n(C)c(=O)n4C)cc21 — lower, -1.89
- Nc1nonc1-c1ccccc1 — lower, -1.8
- Cc1ccc2c(c1)c1c3n2CCN(c2nc(-c4ccc(Cl)cc4)cs2)C3CCC1 (configuration not stated) — higher, 1.42
- O=C1CC(=O)N(c2ccc(Br)cc2)N1 — lower, -1.32
- Cn1cccc1/C=C1/C(=O)ON=C1c1ccccc1 — lower, -2.3
- CCCCCCC1(C)OCO/C1=C\C[N+](C)(C)C (configuration not stated) — lower, -1.62
- O=S(=O)(c1ccc(Oc2ccc(Br)cc2)cc1)N1CCOCC1 — higher, -1.23
- O=S(=O)(c1ccc(Br)cc1)N1CCCCCC1 — higher, 1.7
- Nc1nnc(SCc2cccc(CSc3nnc(N)s3)n2)s1 — higher, 1.27
- Cn1c(=O)n(C)c2cc(CN3C(=O)c4ccccc4C3=O)ccc21 — higher, 1.01
- O=S(=O)(Nc1ccc(Cl)cn1)c1ccc(Br)cc1 — higher, -1.1
- CC(=O)NS(=O)(=O)c1ccc(N)cc1 — lower, -1.73
- CNS(=O)(=O)c1ccc(N)cc1 — higher, 1.14
- Nc1ccc(S(=O)(=O)Nc2ccccc2)cc1 — higher, -1.09
- O=C(O)C1CCS(=O)(=O)C1 (configuration not stated) — higher, 2.36
- CCCOC(=O)C1=C(C)NC2=C(C(=O)CC(C)(C)C2)C1c1ccc(C)o1 (configuration not stated) — lower, -1.43
- CC1=C(C(=O)OCC2CCCO2)C(c2ccc(C)o2)C2=C(CCCC2=O)N1 (configuration not stated) — higher, 1.18
- CCCCC(CC)C(=O)N(CC#N)CC#N (configuration not stated) — higher, -1.13
- CC(C)(C)c1ccc(C(N2CCCCC2)P(=O)(c2ccccc2)N2CCCCC2)cc1 (configuration not stated) — higher, -1.12
- Cc1cc(/C=c2\sc3nc4ccccc4n3c2=O)c(C)n1C1CCCC1 — higher, -1.02
- Cn1cc([N+](=O)[O-])c(C(=O)n2cccn2)n1 — lower, -1.36
- COC(=O)c1ccc(=O)oc1 — higher, -1.06
- CN(C(=O)CSC(=S)N1CCCC1)c1ccccc1 — higher, 1.5
- CN1CCc2c(sc(N)c2C#N)C1 — higher, 1.58
- CC(=O)Nc1sc2c(c1C#N)CCCC2 — higher, 1.19
- c1ccc2c(Cc3ccncc3)c3ccccc3nc2c1 — higher, -1.25

With `N#CC(C#N)=Cc1ccc(-c2cccc(C(F)(F)F)c2)o1` the fold change was 2.62 (active).
For `Nc1cc(N2CCOCC2)ccc1[N+](=O)[O-]`, the fold change was 3.38 (active).
With `Nc1ccc(N2CCOCC2)c(Cl)c1` the fold change was 4.13 (active).
For `N#CC(C#N)C(c1ccsc1)c1c(-c2ccccc2)[nH][nH]c1=O` (configuration not stated), the fold change was 3.37 (active).
For `O=C(O)c1ccn[nH]1`, the fold change was 3.42 (active).
For `CCOC(=O)CO/N=C(\C(=O)O)c1ccn[nH]1`, the fold change was “inactive”.
With `Nc1nonc1C(=O)NCCNS(=O)(=O)c1ccccc1` the fold change was 3.28 (active).
With `O=C(O)CCCn1c(=O)n(CCCC(=O)O)c2ccccc21` the fold change was 3.81 (active).
With `Cc1ccc(N=Nc2ccccc2)c(N)n1` the fold change was 3.19 (active).
With `CC(=NCCCN1CCOCC1)c1c(C(F)(F)F)[nH]n(-c2nc3ccccc3s2)c1=O` the fold change was “inactive”.
In the case of `CCCCCCCN=C(C)c1c(C(F)(F)F)[nH]n(-c2nc3ccccc3s2)c1=O`, the fold change is reported as “active”.
For `CCCN=C(CC)c1c(C(F)(F)F)[nH]n(-c2nc3ccccc3s2)c1=O`, the fold change was “inactive”.
In the case of `CN1CCN(S(=O)(=O)c2ccc(Br)cc2)CC1`, the fold change is reported as 3.8 (active).
With `CCc1nnc(NS(=O)(=O)c2ccc(N)cc2)s1` the fold change was 3.88 (active).
With `Nc1ccc(S(=O)(=O)Nc2ccc(Cl)nn2)cc1` the fold change was 2.5 (active).
In the case of `O=c1[nH]c(O)c(C=Nc2ccccc2Br)c(=O)[nH]1`, the fold change is reported as “inactive”.
With `CC1=C(C(=O)OCC2CCCO2)C(c2ccc(C)o2)C2=C(CC(C)(C)CC2=O)N1` (configuration not stated) the fold change was 2.87 (active).
In the case of `N#Cc1c(N)sc2c1CCCCC2`, the fold change is reported as 3 (active).
